Test results as given in PubChem BioAssay (NCI).
About 79,000 compounds went through this panel and 15% of them were active in at least one assay; those are over-represented in the sample as a whole. A number with no mark means an inactive call. Activity calls are given as the source filed them. Rule as the data show it: active = growth inhibition above about 70%; inactive = the rest. Where a SMILES comes first, the peptide text is derived from it. The star is where a group is joined. Cbz = O=C(OCc1ccccc1)*

Columns and labels:
[1] = NCI Yeast Anticancer Drug Screen. Data for the rad50 strain (AID 155);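 also: 0% = growth of vehicle-only cultures of the same strain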; conditions: S. cerevisiae rad50 strain growth inhibition, active compounds read high
In short: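 Vehicle-treated cultures provide the reference for the growth inhibition reported for compound-exposed, repair-deficient yeast.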

[2] = NCI Yeast Anticancer Drug Screen. Data for the mec2-1 strain (AID 157); conditions: S. cerevisiae mec2-1 strain, active compounds read high
In short: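 Using mec2-1 yeast: add compound, measure growth, express inhibition versus vehicle-treated cultures.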

[3] = NCI Yeast Anticancer Drug Screen. Data for the sgs1 mgt1 strain (AID 161);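 also: 0% = growth of cultures given vehicle only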; conditions: S. cerevisiae sgs1 mgt1 strain, active compounds read high
In short: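 Yeast cells carrying a defined DNA-repair defect were exposed to test compounds. Growth inhibition was measured relative to vehicle-treated controls.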

[4] = NCI Yeast Anticancer Drug Screen. Data for the cln2 rad14 strain (AID 165);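 also: 0% = growth equal to vehicle treated cultures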; conditions: S. cerevisiae cln2 rad14 strain, active compounds read high
In short: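 Yeast strain cln2 rad14, bearing defects in cell cycle control and DNA repair, serves as the test system; values reflect growth inhibition compared with vehicle.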

[5] = NCI Yeast Anticancer Drug Screen. Data for the bub3 strain (AID 167); conditions: S. cerevisiae bub3 mutant strain, active compounds read high
In short: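 Mutant yeast screening strain plus compound; vehicle-treated cultures serve as the 0% inhibition reference.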

[6] = NCI Yeast Anticancer Drug Screen. Data for the mlh1 rad18 strain (AID 175); conditions: S. cerevisiae mlh1 rad18 strain growth inhibition, active compounds read high
In short: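 Steps: expose repair-defective yeast to compound; measure growth; express inhibition against vehicle-treated controls.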

[7] = at 5.0 µM (retest, dose inferred, filed as 0.5)
[8] = at 50.0 µM (retest, dose inferred, filed as 5.0)

| Compound | growth inhibition [1, 7] [%] | growth inhibition [1, 8] | growth inhibition ([1]; at 50.0 µM) | growth inhibition [2, 7] [%] | growth inhibition [2, 8] | growth inhibition ([2]; at 50.0 µM) | growth inhibition [3, 7] [%] | growth inhibition [3, 8] | growth inhibition ([3]; at 50.0 µM) | growth inhibition [4, 7] | growth inhibition [4, 8] | growth inhibition ([4]; at 50.0 µM) | growth inhibition [5, 7] [%] | growth inhibition [5, 8] | growth inhibition ([5]; at 50.0 µM) | growth inhibition [6, 7] | growth inhibition [6, 8] | growth inhibition ([6]; at 50.0 µM) |
| --- | --- | --- | --- | --- | --- | --- | --- | --- | --- | --- | --- | --- | --- | --- | --- | --- | --- | --- |
| Oc1ccc(O)c(C2CCCCC2)c1 | 30 | 94% (active) | 96.7% (active) | 62 | 99% (active) | 89.7% (active) | 46 | 99% (active) | 78.2% (active) | 46% | 94% (active) | 50.4% | 51 | 99% (active) | 89% (active) | 83% (active) | 99% (active) | 94.8% (active) |
| Cc1cc(C)cc([C@H](C)N=Cc2cc(Br)ccc2O)c1 | 11 | 95% (active) | 96% (active) | -14 | 95% (active) | 95.8% (active) | -1 | 87% (active) | 89.9% (active) | -4% | 96% (active) | 86.3% (active) | -10 | 98% (active) | 95.2% (active) | 2% | 96% (active) | 97.5% (active) |
| O=C(NC(Cc1ccc(O)cc1)C(=O)NC(Cc1ccccc1)C(=O)O)OCc1ccccc1 (stereo not drawn) (Cbz-Tyr-Phe-OH; configuration not given here) | -6 | -1% | -17.3% | 29 | -1% | 5.85% | -2 | 0% | 34.1% | 1% | 1% | -36.5% | -5 | -3% | -4.3% | -2% | -1% | -0.6% |
| COC1OC(CBr)C(OC(C)=O)C(OC(C)=O)C1OC(C)=O (stereo not given) | 7 | -3% | 5.9% | 5 | 3% | 13.2% | 8 | 3% | -3.6% | 5% | 30% | 8.7% | 6 | 3% | 82.3% (active) | -2% | 2% | 18.9% |
| CC1=C(C)C(=O)C(C(C)(C)CC(=O)n2cc(F)c(=O)[nH]c2=O)=C(C)C1=O | 24 | 87% (active) | 93.5% (active) | 22 | 98% (active) | 97.5% (active) | 56 | 95% (active) | 97.2% (active) | 11% | 46% | 41.6% | 0 | 63% | 1.05% | 18% | 85% (active) | 86.8% (active) |
| Cc1cc(O)c(/C=N/c2nc(-c3cccc([N+](=O)[O-])c3)cs2)c(=O)o1 | 40 | 99% (active) | 37.9% | 42 | 100% (active) | 30% | 52 | 100% (active) | 51.2% | 22% | 99% (active) | 31% | 51 | 100% (active) | 37.7% | 54% | 99% (active) | 63.6% |
| CC1=C(C)C(N2CCOCC2)CS(=O)(=O)O1 (stereo not given) | 4 | 0% | 6.15% | 1 | -3% | -14.4% | 5 | 0% | -2.3% | 3% | -1% | 16.4% | -2 | -1% | 1.35% | 19% | 17% | -3.95% |
| S=c1[nH]c2cc(Cl)ccc2s1.[Zn+2] | -2 | 91% (active) | 95.3% (active) | 8 | 96% (active) | 97.8% (active) | 3 | 97% (active) | 93.3% (active) | -2% | 95% (active) | 96.7% (active) | 12 | 92% (active) | 97% (active) | 0% | 96% (active) | 97.5% (active) |
| CC(NC(=O)OCc1ccccc1)C(=O)NC(C(=O)O)C(C)C (stereo not given) | 29 | 66% | 63.1% | 22 | 46% | 38% | 27 | 65% | 60.6% | 37% | 48% | 59.6% | 37 | 84% (active) | 34.9% | 14% | 86% (active) | 74% (active) |
| O=C(NC1CCN(Cc2ccccc2)CC1)c1ccc(I)cc1 | 40 | 59% | 68% | 46 | 62% | 49.7% | 52 | 87% (active) | 74.6% (active) | 81% (active) | 88% (active) | 77.2% (active) | 60 | 49% | 74.3% (active) | 53% | 78% (active) | 76.8% (active) |
